Data as given in PubChem BioAssay AID1159580 (chemical genetic matrix, 2015).
In all, about 5,500 compounds went through this assay and about 2,000 (36%) were called active. About 18% were inconclusive and are not listed. Cut-off read from the data, not from the text of the source: active = normalized growth mostly below about 0.91 (no sharp cut-off); inconclusive = no clear call, values can overlap the other calls; inactive = mostly above about 0.92. Some of the results follow.

Assay: chemical genetic growth profiling, strain panel (AID 1159580);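 note: tested at 20 µM; growth read once vehicle control cultures reached saturation at 30 °C; 1 = growth at the plate median or of vehicle wells; lower values mean less growth of the strain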
Settings: growth OD

Measured: normalized growth

CCN(CC)CCNc1ccc(CO)c2sc3ccccc3c(=O)c12
inactive: S. cerevisiae deletion strains, locus YJR075W, strain HOC1, hits give low values 0.979 | S. cerevisiae deletion strains, locus YKL009W, strain mrt4, hits give low values 0.993 | S. cerevisiae deletion strains, locus YKL068W, hits give low values 1 | S. cerevisiae deletion strains, locus YKL085W, strain MDH1 (second series), hits give low values 0.996 | S. cerevisiae deletion strains, locus YKL085W, strain MDH1, hits give low values 0.996 | S. cerevisiae deletion strains, locus YKL160W, strain elf1, hits give low values 1.01 | S. cerevisiae deletion strains, locus YKL190W, strain CNB1, hits give low values 1 | S. cerevisiae deletion strains, locus YKR001C, strain vps1, hits give low values 1 | S. cerevisiae deletion strains, locus YKR026C, strain gcn3, hits give low values 1.02 | S. cerevisiae deletion strains, locus YKR091W, strain srl3, hits give low values 1.01 | S. cerevisiae deletion strains, locus YLL001W, strain dnm1, hits give low values 1.01 | S. cerevisiae deletion strains, locus YLL026W, hits give low values 1.01 | S. cerevisiae deletion strains, locus YLL041C, strain sdh2, hits give low values 0.991 | S. cerevisiae deletion strains, locus YLR027C, strain aat2, hits give low values 1.01 | S. cerevisiae deletion strains, locus YLR039C, strain RIC1, hits give low values 1.01 | S. cerevisiae deletion strains, locus YLR058C, strain SHM2, hits give low values 0.998 | S. cerevisiae deletion strains, locus YLR102C, strain apc9, hits give low values 1.02 | S. cerevisiae deletion strains, locus YLR113W, strain HOG1, hits give low values 1.05 | S. cerevisiae deletion strains, locus YLR221C, strain rsa3, hits give low values 1.01 | S. cerevisiae deletion strains, locus YLR258W, strain gsy2, hits give low values 1.01 | S. cerevisiae deletion strains, locus YLR262C, strain YPT6 (second series), hits give low values 1 | S. cerevisiae deletion strains, locus YLR262C, strain YPT6, hits give low values 1.01 | S. cerevisiae deletion strains, locus YLR268W, strain sec22, hits give low values 0.947 | S. cerevisiae deletion strains, locus YLR320W, strain mms22, hits give low values 1.01 | S. cerevisiae deletion strains, locus YLR330W, strain CHS5, hits give low values 1.01 | S. cerevisiae deletion strains, locus YLR342W, strain FKS1 (second series), hits give low values 0.938 | S. cerevisiae deletion strains, locus YLR342W, strain FKS1, hits give low values 1 | S. cerevisiae deletion strains, locus YLR357W, strain rsc2, hits give low values 1.04 | S. cerevisiae deletion strains, locus YLR370C, strain arc18, hits give low values 1.01 | S. cerevisiae deletion strains, locus YLR371W, strain rom2, hits give low values 1.01 | S. cerevisiae deletion strains, locus YLR384C, strain iki3, hits give low values 1.01 | S. cerevisiae deletion strains, locus YLR418C, strain cdc73, hits give low values 0.919 | S. cerevisiae deletion strains, locus YML016C, strain PPZ1, hits give low values 0.996 | S. cerevisiae deletion strains, locus YML032C, strain rad52, hits give low values 0.948 | S. cerevisiae deletion strains, locus YML120C, strain ndi1, hits give low values 1.02 | S. cerevisiae deletion strains, locus YML124C, strain tub3, hits give low values 1.01 | S. cerevisiae deletion strains, locus YMR058W, strain fet3, hits give low values 0.998 | S. cerevisiae deletion strains, locus YMR078C, strain ctf18, hits give low values 1.01 | S. cerevisiae deletion strains, locus YMR125W, strain sto1, hits give low values 1 | S. cerevisiae deletion strains, locus YMR129W, hits give low values 1 | S. cerevisiae deletion strains, locus YMR205C, strain PFK2, hits give low values 0.997 | S. cerevisiae deletion strains, locus YMR223W, strain ubp8, hits give low values 0.994 | S. cerevisiae deletion strains, locus YMR231W, strain pep5, hits give low values 1.01 | S. cerevisiae deletion strains, locus YMR263W, strain SAP30, hits give low values 0.985 | S. cerevisiae deletion strains, locus YMR307W, strain GAS1, hits give low values 1.01 | S. cerevisiae deletion strains, locus YNL067W, strain RPL9B, hits give low values 0.973 | S. cerevisiae deletion strains, locus YNL071W, strain lat1, hits give low values 1.01 | S. cerevisiae deletion strains, locus YNL128W, strain TEP1, hits give low values 0.992 | S. cerevisiae deletion strains, locus YNL153C, strain GIM3, hits give low values 0.962 | S. cerevisiae deletion strains, locus YNL183C, strain NPR1, hits give low values 0.952 | S. cerevisiae deletion strains, locus YNL209W, strain ssb2, hits give low values 1.02 | S. cerevisiae deletion strains, locus YNL233W, strain BNI4, hits give low values 0.955 | S. cerevisiae deletion strains, locus YNL248C, strain rpa49, hits give low values 1 | S. cerevisiae deletion strains, locus YNL250W, strain rad50, hits give low values 1 | S. cerevisiae deletion strains, locus YNL271C, strain bni1, hits give low values 1.01 | S. cerevisiae deletion strains, locus YNL298W, strain CLA4, hits give low values 1.01 | S. cerevisiae deletion strains, locus YNL307C, strain MCK1, hits give low values 0.962 | S. cerevisiae deletion strains, locus YNL322C, strain KRE1 (second series), hits give low values 1.01 | S. cerevisiae deletion strains, locus YNL322C, strain KRE1, hits give low values 1.01 | S. cerevisiae deletion strains, locus YNR049C, strain mso1, hits give low values 1.01 | S. cerevisiae deletion strains, locus YNR052C, strain pop2, hits give low values 1.01 | S. cerevisiae deletion strains, locus YOL006C, strain TOP1, hits give low values 0.883 | S. cerevisiae deletion strains, locus YOL012C, strain htz1 0.879 | S. cerevisiae deletion strains, locus YOL147C, strain pex11, hits give low values 1.02 | S. cerevisiae deletion strains, locus YOR001W, strain rrp6, hits give low values 1 | S. cerevisiae deletion strains, locus YOR061W, strain CKA2, hits give low values 1 | S. cerevisiae deletion strains, locus YOR069W, strain VPS5, hits give low values 0.993 | S. cerevisiae deletion strains, locus YOR070C, strain gyp1, hits give low values 1 | S. cerevisiae deletion strains, locus YOR080W, strain dia2, hits give low values 1.01 | S. cerevisiae deletion strains, locus YOR083W, strain WHI5, hits give low values 1 | S. cerevisiae deletion strains, locus YOR106W, strain vam3, hits give low values 1.02 | S. cerevisiae deletion strains, locus YOR136W, strain idh2, hits give low values 1.01 | S. cerevisiae deletion strains, locus YOR144C, strain elg1, hits give low values 1 | S. cerevisiae deletion strains, locus YOR184W, strain ser1, hits give low values 0.995 | S. cerevisiae deletion strains, locus YOR231W, strain MKK1, hits give low values 1.04 | S. cerevisiae deletion strains, locus YOR265W, strain rbl2, hits give low values 1 | S. cerevisiae deletion strains, locus YOR270C, strain vph1, hits give low values 0.976 | S. cerevisiae deletion strains, locus YOR290C, strain snf2, hits give low values 1.01 | S. cerevisiae deletion strains, locus YOR316C, strain cot1, hits give low values 1.01 | S. cerevisiae deletion strains, locus YPL051W, strain arl3, hits give low values 0.997 | S. cerevisiae deletion strains, locus YPL055C, strain LGE1, hits give low values 0.954 | S. cerevisiae deletion strains, locus YPL078C, strain atp4, hits give low values 1.01 | S. cerevisiae deletion strains, locus YPL106C, strain sse1, hits give low values 1.02 | S. cerevisiae deletion strains, locus YPL240C, strain hsp82, hits give low values 1.01 | S. cerevisiae deletion strains, locus YPL241C, strain CIN2, hits give low values 1.02 | S. cerevisiae deletion strains, locus YPL256C, strain CLN2, hits give low values 1.01 | S. cerevisiae deletion strains, locus YPR119W, strain clb2, hits give low values 1.02 | S. cerevisiae deletion strains, locus YPR141C, strain kar3, hits give low values 1.02 | S. cerevisiae deletion strains, locus YPR163C, strain tif3, hits give low values 0.996 | S. cerevisiae deletion strains, locus YPR167C, strain met16, hits give low values 1.01 | S. cerevisiae deletion strains, strain wtn01, hits give low values 0.988 | S. cerevisiae strains, strain wild type, hits give low values 1.01
